Assay [1] can be described thus: BSK_KF3CT_SRB: Viability Assessment in the BioMAP Diversity Plus: KF3CT Assay (AID 2283069).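 Further: total protein by sulforhodamine B staining as a cytotoxicity measure; read 24 h after compound addition; fitted for both signal gain and loss against DMSO baseline.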 The conditions noted are these: primary human keratinocytes with fibroblasts. Summed up: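 Human keratinocyte and foreskin fibroblast co-culture exposed to chemical for 24 h. Total protein measured in parallel cultures by 0.1% sulforhodamine B staining after 10% TCA fixation, read at 560 nm; bidirectional fit relative to DMSO.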

Read-out in assay [2]: Interleukin-1 alpha (IL1a), IL1A (gene 3552)
The assay is described as follows: BSK_KF3CT_IL1a: BioMAP Diversity Plus: KF3CT Assay for Interleukin-1 alpha (IL1a) Biomarker Activity (AID 2283070). To be noted: primary human keratinocytes with fibroblasts; actives raise or lower the signal. Summed up:
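Primary human keratinocyte plus foreskin fibroblast co-culture, dosed and measured at 24 h in 96-well plates. IL-1a level quantified by ELISA; bidirectional fit relative to DMSO.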

Read-out in assay [3]: TIMP metallopeptidase inhibitor 2 (TIMP2), TIMP2 (gene 7077)
The assay is described as follows: BSK_KF3CT_TIMP2: BioMAP Diversity Plus: KF3CT Assay for TIMP metallopeptidase inhibitor 2 (TIMP2) Biomarker Activity (AID 2283071). The conditions noted are these: primary human keratinocytes with fibroblasts; actives raise or lower the signal. Summed up: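 Co-culture of human primary keratinocytes and foreskin fibroblasts, measured 24 h after chemical dosing. TIMP-2 quantified by ELISA and fitted in both directions relative to DMSO. Cytotoxicity checked in parallel cultures by SRB total-protein staining.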

Read-out in assay [4]: Transforming growth factor beta 1 (TGFb1), TGFB1 (gene 7040)
The assay is described as follows: BSK_KF3CT_TGFb1: BioMAP Diversity Plus: KF3CT Assay for Transforming growth factor beta 1 (TGFb1) Biomarker Activity (AID 2283072). To be noted: primary human keratinocytes with fibroblasts; actives raise or lower the signal. Summed up:
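Human keratinocyte/foreskin fibroblast co-culture; TGF-b1 measured by ELISA 24 h after dosing, fitted bidirectionally versus DMSO. Cytotoxicity checked in parallel cultures by total protein (SRB staining, 560 nm).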

Read-out in assay [5]: C-C motif chemokine 2 (Homo sapiens) (UniProt P13500)
The assay is described as follows: BSK_KF3CT_MCP1: BioMAP Diversity Plus: KF3CT Assay for Monocyte Chemoattractant Protein 1 (MCP1/CCL2) Biomarker Activity (AID 2283073). To be noted: primary human keratinocytes with fibroblasts; actives raise or lower the signal. In outline: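 ELISA readout of MCP-1 after 24 h chemical dosing of a human skin primary co-culture of keratinocytes and foreskin fibroblasts. Activity was fitted in both directions against DMSO.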

Read-out in assay [6]: Matrix Metallopeptidase 9 (MMP9), MMP9 (gene 4318)
The assay is described as follows: BSK_KF3CT_MMP9: BioMAP Diversity Plus: KF3CT Assay for Matrix Metallopeptidase 9 (MMP9) Biomarker Activity (AID 2283074).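 On AC50: MMP9 protein level quantified by ELISA in the co-culture.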 The conditions noted are these: primary human keratinocytes with fibroblasts; actives raise or lower the signal. Summed up: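 Human keratinocyte and foreskin fibroblast co-culture exposed to chemicals for 24 h; MMP9 biomarker measured by ELISA, bidirectional fitting relative to DMSO; cytotoxicity tracked by SRB total protein staining in parallel cultures.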

Read-out in assay [7]: urokinase plasminogen activator (uPA), PLAU (gene 5328)
The assay is described as follows: BSK_KF3CT_uPA: BioMAP Diversity Plus: KF3CT Assay for urokinase plasminogen activator (uPA) Biomarker Activity (AID 2283075). To be noted: primary human keratinocytes with fibroblasts; actives raise or lower the signal. Summed up: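 Primary human keratinocyte/foreskin fibroblast co-culture exposed to chemical; uPA measured by ELISA at 24 h. Bidirectional fit versus DMSO, with parallel SRB total-protein staining for cytotoxicity.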

Read-out in the next assay: CD40, CD40 (gene 958)
The assay is described as follows: BSK_LPS_CD40: BioMAP Diversity Plus: LPS Assay for CD40 Biomarker Activity (AID 2283076). To be noted: primary human HUVEC with PBMC; actives raise or lower the signal. In outline: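 Cells were dosed, incubated 24 h, then assayed for CD40 by ELISA. Gain or loss of signal was analysed relative to DMSO controls. The culture paired human umbilical vein endothelium with peripheral blood mononuclear cells.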

Read-out in assay [8]: E-selectin (Homo sapiens) (UniProt P16581)
The assay is described as follows: BSK_LPS_Eselectin: BioMAP Diversity Plus: LPS Assay for Eselectin Biomarker Activity (AID 2283077). To be noted: primary human HUVEC with PBMC; actives raise or lower the signal. Summed up: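 Primary human vascular co-culture (endothelium plus PBMC) was dosed with chemical, then E-selectin quantified by ELISA at 24 h. Endpoint values derive from bidirectional curve fitting relative to DMSO.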

Read-out in assay [9]: Interleukin-8 (IL8), CXCL8 (gene 3576)
The assay is described as follows: BSK_LPS_IL8: BioMAP Diversity Plus: LPS Assay for Interleukin-8 (IL8) Biomarker Activity (AID 2283078). The conditions noted are these: primary human HUVEC with PBMC; actives raise or lower the signal. In outline:
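Readout is IL-8 by ELISA, taken 24 h after compounds were added to LPS-stimulated endothelial/PBMC co-cultures. Both increases and decreases relative to DMSO control were scored through bidirectional fitting.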

Activity calls are given as the source filed them. How the source made its calls: active means hit-call score of the fitted dose curve at least 0.9, where 1 is the maximum; inactive means score below 0.9.

The AC50 is the concentration at which the activity in the assay is half-maximal.

Sequence of E-selectin (Homo sapiens) (P16581 whole entry, looked up): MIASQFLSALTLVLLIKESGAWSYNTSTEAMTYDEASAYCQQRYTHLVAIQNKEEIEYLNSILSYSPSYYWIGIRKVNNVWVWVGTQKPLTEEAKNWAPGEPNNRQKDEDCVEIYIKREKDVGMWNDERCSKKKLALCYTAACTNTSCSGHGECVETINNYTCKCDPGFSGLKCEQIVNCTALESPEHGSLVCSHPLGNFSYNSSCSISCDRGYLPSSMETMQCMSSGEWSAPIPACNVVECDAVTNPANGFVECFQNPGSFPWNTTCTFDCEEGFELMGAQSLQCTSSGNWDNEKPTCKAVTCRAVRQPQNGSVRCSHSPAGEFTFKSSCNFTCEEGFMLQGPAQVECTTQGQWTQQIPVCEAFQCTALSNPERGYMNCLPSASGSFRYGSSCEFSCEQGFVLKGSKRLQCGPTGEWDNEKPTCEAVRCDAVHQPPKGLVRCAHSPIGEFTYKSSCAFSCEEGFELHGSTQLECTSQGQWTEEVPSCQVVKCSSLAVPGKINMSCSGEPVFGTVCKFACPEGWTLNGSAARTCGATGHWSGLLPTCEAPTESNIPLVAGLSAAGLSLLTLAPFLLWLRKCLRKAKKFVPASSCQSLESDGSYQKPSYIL

Regarding `CC(C)Oc1cc(-n2nc(C(C)(C)C)oc2=O)c(Cl)cc1Cl`, the outcome in assay [1], in [3], in assay [4], in [5] and in assay [7] was inactive. In addition, the AC50 is 13.9 µM (active) in assay [2]; 28.8 µM (active) in assay [6]; 14.8 µM (active) with CD40, CD40 (gene 958); 31.3 µM (active) in assay [8]; 31.5 µM (active) in assay [9].

For the molecule `Oc1ccccc1-c1ccccc1`, the result in [1], in assay [2], in assay [3], in [4], in assay [5] and in assay [6] was inactive. For the same molecule, the outcome is “inactive” in assay [7]; “inactive” with CD40, CD40 (gene 958); “inactive” in assay [8]; “inactive” in assay [9].

For `CCOP(=S)(OCC)SCn1c(=O)oc2cc(Cl)ccc21`, the result in assay [1], in [2], in assay [3], in [4], in [5] and in [6] was inactive. Further, in [7], the outcome was inactive. In addition, the AC50 was 16.6 µM (active) in the assay with CD40, CD40 (gene 958); 9.68 µM (active) in [8]; 16.9 µM (active) in assay [9].

With `CCOC(=O)C(Cl)Cc1cc(-n2nc(C)n(C(F)F)c2=O)c(F)cc1Cl` (stereo not given), the outcome in assay [1], in assay [2], in assay [3], in assay [4], in assay [5] and in [6] was inactive. The outcome was “inactive” in assay [7]; “inactive” with CD40, CD40 (gene 958); “inactive” in [8]; “inactive” in assay [9].

Turning to `CNC(=O)ON=CC(C)(C)SC`, the result in assay [1], in [3], in [4], in assay [5], in assay [6] and in [7] was inactive. For the same molecule, the outcome with CD40, CD40 (gene 958) is “inactive”; in [8] it was “inactive”; in [9] it was “inactive”. The concentration at half-maximal activity (AC50) in assay [2] is 1.34 µM (active).

`CCc1nn(C)c(C(=O)NCc2ccc(C(C)(C)C)cc2)c1Cl`: the concentration at half-maximal activity (AC50) is 32.4 µM (active) in assay [1]; 29.5 µM (active) in [2]; 27.7 µM (active) in assay [3]; 27.1 µM (active) in assay [5]; 30.6 µM (active) in [6]; 35.4 µM (active) in assay [7]. Further, the AC50 with CD40, CD40 (gene 958) is 24.3 µM (active); in assay [8], 20 µM (active); in assay [9], 20 µM (active). Moreover, the result in [4] was inactive.

Take `CC1=C(C(=O)Nc2ccccc2)SCCO1`: the result in assay [1], in assay [2], in assay [3], in [4], in assay [5] and in assay [6] was inactive. In addition, the outcome is “inactive” in assay [7]; “inactive” with CD40, CD40 (gene 958); “inactive” in assay [8]; “inactive” in [9].

Consider `CN(C)C(=S)SSC(=S)N(C)C`, for which the half-maximal activity concentration (AC50) was 7.21 µM (active) in assay [1]; 6.44 µM (active) in assay [2]; 6.4 µM (active) in assay [3]; 8.71 µM (active) in [4]; 5.09 µM (active) in assay [5]; 7.1 µM (active) in assay [6]. The half-maximal activity concentration (AC50) is 10.3 µM (active) in assay [7]; 24.7 µM (active) with CD40, CD40 (gene 958); 28.5 µM (active) in [8]; 26.5 µM (active) in assay [9].

As to `COc1ccc(C(c2ccc(OC)cc2)C(Cl)(Cl)Cl)cc1`, the AC50 in assay [1] is 8.76 µM (active); in [2], 7.74 µM (active); in assay [6], 12.7 µM (active); in the assay with CD40, CD40 (gene 958), 23.3 µM (active); in assay [8], 27.5 µM (active); in assay [9], 25 µM (active). The result in [3], in assay [4], in assay [5] and in assay [7] was inactive.

Regarding `Cc1c(F)c(F)c(COC(=O)C2C(/C=C(\Cl)C(F)(F)F)C2(C)C)c(F)c1F` (stereo not given), the outcome in assay [1], in assay [2], in assay [3], in assay [4], in assay [5] and in [7] was inactive. Further, the result in assay [8] was inactive. Moreover, the AC50 in assay [6] is 2.72 µM (active); with CD40, CD40 (gene 958), 13.7 µM (active); in [9], 12.2 µM (active).

In the case of `COC(=O)C=C(C)OP(=O)(OC)OC`, the result in assay [1], in [2], in assay [3], in [4], in assay [5] and in assay [6] was inactive. Moreover, the outcome in assay [7] was “inactive”; with CD40, CD40 (gene 958), “inactive”; in assay [8] it was “inactive”; in assay [9] it was “inactive”.

Take `C=CCC1=C(C)[C@@H](OC(=O)[C@@H]2[C@@H](C=C(C)C)C2(C)C)CC1=O`: the AC50 in [1] was 20 µM (active); in assay [6], 32.6 µM (active); in the assay with CD40, CD40 (gene 958), 29.2 µM (active); in [8], 32.4 µM (active); in [9] it was 26.3 µM (active). Also, the outcome in assay [2], in [3], in assay [4], in [5] and in [7] was inactive.

As for `OC(c1ccc(Cl)cc1)(c1cncnc1)c1ccccc1Cl` (stereo not given), the result in assay [1], in [2], in [3], in [4], in assay [5] and in assay [6] was inactive. The outcome in assay [7], in [8] and in assay [9] was inactive. Moreover, the concentration at half-maximal activity (AC50) in the assay with CD40, CD40 (gene 958) was 15.8 µM (active).

With `CC(C)(C)c1ccc(CSc2cnn(C(C)(C)C)c(=O)c2Cl)cc1`, the AC50 in assay [1] was 20 µM (active); in assay [2] it was 6.93 µM (active); in [3], 22.9 µM (active); in assay [5], 20 µM (active); in assay [6] it was 18.6 µM (active); in assay [7], 4.28 µM (active). The AC50 with CD40, CD40 (gene 958) is 8.25 µM (active); in assay [9], 3.16 µM (active). Besides, the outcome in assay [4] and in [8] was inactive.

Source of the values: PubChem BioAssay (EPA / NIEHS).
